From the supplement of paper PMC12819154, “High-throughput peptide-centric local stability assay extends protein–ligand identification to membrane proteins, tissues and bacteria” (Nature Structural & Molecular Biology, 2025)

Compound: CN[C@@H]1C[C@H]2O[C@@](C)([C@@H]1OC)n1c3ccccc3c3c4c(c5c6ccccc6n2c5c31)C(=O)NC4 [staurosporine]
Assay: log2 fold change of tryptic peptide abundance, ligand vs vehicle (limited proteolysis) (log2 ratio); higher = more trypsin-susceptible (destabilized)
Conditions: ligand concentration: 20 uM; sample: mouse liver crude lysate; replicate design: treated separately

UniProt P70349, sequence (P70349 whole entry): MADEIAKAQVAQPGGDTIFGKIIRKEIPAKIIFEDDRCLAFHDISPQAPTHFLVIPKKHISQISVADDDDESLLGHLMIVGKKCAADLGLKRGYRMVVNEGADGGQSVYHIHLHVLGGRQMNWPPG
UniProt P47757, sequence (P47757 whole entry): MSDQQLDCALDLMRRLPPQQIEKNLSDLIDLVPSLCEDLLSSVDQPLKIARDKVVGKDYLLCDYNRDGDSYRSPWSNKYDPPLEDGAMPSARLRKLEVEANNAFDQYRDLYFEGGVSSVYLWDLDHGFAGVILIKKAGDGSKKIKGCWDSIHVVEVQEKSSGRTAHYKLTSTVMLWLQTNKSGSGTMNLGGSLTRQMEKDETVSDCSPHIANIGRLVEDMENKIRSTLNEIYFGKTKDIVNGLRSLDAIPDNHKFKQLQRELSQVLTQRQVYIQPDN
UniProt P41216, sequence (P41216 whole entry): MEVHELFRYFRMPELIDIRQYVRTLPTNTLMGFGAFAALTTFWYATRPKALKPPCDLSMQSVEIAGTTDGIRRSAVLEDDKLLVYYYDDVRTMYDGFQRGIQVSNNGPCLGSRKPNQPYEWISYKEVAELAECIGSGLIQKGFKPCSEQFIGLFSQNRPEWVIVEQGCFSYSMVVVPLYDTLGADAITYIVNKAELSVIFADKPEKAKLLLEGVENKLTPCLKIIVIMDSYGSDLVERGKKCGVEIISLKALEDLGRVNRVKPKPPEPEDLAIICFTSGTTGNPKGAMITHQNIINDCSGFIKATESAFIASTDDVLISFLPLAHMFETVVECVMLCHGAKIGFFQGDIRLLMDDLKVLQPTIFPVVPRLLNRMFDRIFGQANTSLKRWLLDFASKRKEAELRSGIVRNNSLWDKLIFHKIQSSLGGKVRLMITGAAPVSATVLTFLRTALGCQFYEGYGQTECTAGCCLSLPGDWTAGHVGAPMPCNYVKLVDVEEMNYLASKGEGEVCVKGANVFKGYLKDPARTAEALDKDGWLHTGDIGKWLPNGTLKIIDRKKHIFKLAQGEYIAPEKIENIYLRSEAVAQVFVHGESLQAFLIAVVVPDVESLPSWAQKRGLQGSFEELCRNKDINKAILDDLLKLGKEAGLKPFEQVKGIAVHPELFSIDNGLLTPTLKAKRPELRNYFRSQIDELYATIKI
UniProt P97864, sequence (P97864 whole entry): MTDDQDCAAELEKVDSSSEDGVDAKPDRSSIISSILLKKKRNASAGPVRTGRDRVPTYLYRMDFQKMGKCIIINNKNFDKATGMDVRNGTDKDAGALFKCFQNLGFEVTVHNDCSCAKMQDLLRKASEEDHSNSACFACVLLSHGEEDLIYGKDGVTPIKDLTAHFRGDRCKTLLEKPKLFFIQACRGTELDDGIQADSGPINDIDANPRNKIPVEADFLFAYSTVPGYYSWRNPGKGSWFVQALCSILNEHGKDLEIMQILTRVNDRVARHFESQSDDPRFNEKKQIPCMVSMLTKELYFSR
UniProt Q5F2E8, sequence (Q5F2E8 whole entry): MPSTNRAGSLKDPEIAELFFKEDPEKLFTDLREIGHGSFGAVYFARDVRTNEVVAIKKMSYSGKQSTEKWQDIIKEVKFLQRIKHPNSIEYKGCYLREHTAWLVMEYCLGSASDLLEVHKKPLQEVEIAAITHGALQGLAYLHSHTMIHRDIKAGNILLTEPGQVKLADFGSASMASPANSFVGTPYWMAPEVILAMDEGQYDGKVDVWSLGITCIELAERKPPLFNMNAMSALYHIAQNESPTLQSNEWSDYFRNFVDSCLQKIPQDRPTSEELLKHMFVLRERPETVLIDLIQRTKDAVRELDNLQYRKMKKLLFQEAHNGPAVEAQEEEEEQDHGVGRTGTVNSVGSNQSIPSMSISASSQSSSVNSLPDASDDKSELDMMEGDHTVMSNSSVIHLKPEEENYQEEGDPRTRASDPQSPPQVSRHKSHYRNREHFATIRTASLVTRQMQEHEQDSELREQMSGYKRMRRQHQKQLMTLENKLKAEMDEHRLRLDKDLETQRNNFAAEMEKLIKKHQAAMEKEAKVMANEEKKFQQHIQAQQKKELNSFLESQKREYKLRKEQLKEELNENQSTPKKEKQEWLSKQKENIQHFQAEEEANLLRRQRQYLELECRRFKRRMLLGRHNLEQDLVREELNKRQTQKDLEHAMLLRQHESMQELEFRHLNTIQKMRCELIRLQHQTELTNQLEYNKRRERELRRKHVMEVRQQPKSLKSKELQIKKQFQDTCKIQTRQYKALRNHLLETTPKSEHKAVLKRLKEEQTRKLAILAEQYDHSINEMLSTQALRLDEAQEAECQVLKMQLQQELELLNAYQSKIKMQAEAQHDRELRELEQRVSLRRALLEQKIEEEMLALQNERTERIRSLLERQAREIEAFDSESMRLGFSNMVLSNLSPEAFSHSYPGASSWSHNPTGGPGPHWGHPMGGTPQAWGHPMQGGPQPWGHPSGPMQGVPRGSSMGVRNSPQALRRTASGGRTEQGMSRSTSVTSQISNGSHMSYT
UniProt Q8VI63, sequence (Q8VI63 whole entry): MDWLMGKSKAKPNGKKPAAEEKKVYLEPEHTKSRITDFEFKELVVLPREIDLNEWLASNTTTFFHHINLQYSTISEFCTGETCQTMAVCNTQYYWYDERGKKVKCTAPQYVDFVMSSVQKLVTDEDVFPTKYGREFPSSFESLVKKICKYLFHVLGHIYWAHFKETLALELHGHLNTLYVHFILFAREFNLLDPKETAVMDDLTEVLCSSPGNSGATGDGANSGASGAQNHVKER
UniProt Q80XL6, sequence (Q80XL6 whole entry): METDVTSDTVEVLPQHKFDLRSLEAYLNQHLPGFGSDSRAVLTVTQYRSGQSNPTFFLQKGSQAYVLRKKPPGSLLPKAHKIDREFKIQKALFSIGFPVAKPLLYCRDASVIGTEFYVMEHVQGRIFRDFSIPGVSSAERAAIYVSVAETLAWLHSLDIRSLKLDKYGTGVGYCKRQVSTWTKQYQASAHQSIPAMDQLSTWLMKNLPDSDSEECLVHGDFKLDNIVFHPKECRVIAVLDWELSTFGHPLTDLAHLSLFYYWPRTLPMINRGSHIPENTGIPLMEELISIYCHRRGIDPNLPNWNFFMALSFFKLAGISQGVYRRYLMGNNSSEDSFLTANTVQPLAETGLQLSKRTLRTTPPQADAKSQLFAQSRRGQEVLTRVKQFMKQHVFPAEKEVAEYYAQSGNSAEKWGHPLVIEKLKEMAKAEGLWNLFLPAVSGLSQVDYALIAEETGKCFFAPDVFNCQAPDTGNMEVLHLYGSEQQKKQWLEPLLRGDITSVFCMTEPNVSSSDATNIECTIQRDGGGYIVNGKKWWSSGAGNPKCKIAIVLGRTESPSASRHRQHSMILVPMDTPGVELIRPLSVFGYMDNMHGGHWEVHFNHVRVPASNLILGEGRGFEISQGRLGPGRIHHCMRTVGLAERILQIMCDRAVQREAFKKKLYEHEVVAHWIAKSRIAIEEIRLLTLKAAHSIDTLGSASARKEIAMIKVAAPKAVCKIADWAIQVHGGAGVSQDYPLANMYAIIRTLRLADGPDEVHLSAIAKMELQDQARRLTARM
UniProt O70291, sequence (O70291 whole entry): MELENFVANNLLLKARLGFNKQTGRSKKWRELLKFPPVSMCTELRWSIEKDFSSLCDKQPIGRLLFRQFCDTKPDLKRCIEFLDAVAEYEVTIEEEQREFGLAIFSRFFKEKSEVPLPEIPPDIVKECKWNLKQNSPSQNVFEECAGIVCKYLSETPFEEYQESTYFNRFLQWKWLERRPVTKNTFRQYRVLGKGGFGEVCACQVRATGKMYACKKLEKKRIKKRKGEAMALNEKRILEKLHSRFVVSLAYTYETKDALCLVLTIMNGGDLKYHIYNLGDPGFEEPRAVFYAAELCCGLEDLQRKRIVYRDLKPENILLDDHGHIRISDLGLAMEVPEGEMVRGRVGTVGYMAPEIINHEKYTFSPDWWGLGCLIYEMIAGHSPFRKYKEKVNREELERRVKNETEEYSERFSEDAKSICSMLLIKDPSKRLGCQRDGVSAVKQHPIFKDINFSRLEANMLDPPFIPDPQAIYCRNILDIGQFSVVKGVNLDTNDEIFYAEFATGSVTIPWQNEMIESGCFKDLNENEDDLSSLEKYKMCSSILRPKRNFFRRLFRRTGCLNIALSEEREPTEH
UniProt Q64464, sequence (Q64464 whole entry): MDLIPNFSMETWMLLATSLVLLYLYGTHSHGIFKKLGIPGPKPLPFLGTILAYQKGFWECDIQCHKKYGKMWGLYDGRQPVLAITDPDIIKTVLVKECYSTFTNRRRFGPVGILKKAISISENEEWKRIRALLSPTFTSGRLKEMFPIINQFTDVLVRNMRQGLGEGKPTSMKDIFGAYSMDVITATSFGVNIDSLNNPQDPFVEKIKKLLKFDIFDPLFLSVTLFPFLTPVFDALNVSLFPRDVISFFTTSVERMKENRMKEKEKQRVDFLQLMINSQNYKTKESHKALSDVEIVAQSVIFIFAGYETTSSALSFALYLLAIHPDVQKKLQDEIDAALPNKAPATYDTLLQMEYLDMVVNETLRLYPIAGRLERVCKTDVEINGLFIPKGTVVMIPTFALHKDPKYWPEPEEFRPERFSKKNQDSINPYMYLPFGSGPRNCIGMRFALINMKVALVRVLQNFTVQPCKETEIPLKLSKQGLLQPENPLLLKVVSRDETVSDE
UniProt Q924L1, sequence (Q924L1 whole entry): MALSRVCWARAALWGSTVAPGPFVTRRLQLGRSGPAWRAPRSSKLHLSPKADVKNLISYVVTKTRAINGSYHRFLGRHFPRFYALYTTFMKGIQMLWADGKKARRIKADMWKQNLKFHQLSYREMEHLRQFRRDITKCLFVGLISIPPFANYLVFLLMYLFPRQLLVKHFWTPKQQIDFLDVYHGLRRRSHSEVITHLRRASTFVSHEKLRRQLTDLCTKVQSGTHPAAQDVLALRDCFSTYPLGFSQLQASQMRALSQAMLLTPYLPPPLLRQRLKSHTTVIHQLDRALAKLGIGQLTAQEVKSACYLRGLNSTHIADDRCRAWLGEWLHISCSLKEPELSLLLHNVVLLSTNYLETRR

Target | log2 fold change
UniProt Q8BGS7 (peptide sequence: LFQLPTPPLSR, peptide start residue: 35) | 0.348
UniProt P97864 (peptide sequence: LFFIQACR, peptide start residue: 180) | -0.485
UniProt Q3UU96 (peptide sequence: LHREDFEILK, peptide start residue: 72) | -1.65
UniProt Q8JZU2 (peptide sequence: FIHDQTSSNPK, peptide start residue: 150) | 0.438
UniProt Q64028 (peptide sequence: PQIAQMSLYER, peptide start residue: 24) | 0.725
UniProt Q9R117 (peptide sequence: NVLLDNDR, peptide start residue: 1025) | -1.42
UniProt P42932 (peptide sequence: AIAGTGANVIVTGGK, peptide start residue: 282) | -0.803
UniProt Q9DB30 (peptide sequence: IMEVSAER, peptide start residue: 54) | -3.03
UniProt Q9CQE7 (peptide sequence: QFDAYPK, peptide start residue: 9) | 0.366
UniProt P41216 (peptide sequence: WLLDFASK, peptide start residue: 389) | 0.328
UniProt Q924L1 (peptide sequence: NLISYVVTK, peptide start residue: 55) | 0.543
UniProt Q9WV60 (peptide sequence: LCDSGELVAIKK, peptide start residue: 75) | -4.12
UniProt O70291 (peptide sequence: DLKPENILLDDHGHIR, peptide start residue: 311) | -1.62
UniProt Q9JM52 (peptide sequence: GNALKEDCIAYICR, peptide start residue: 122) | -0.672
UniProt O88351 (peptide sequence: DLKPENIVLQQGEKR, peptide start residue: 145) | -0.744
UniProt P20444 (peptide sequence: LGCGPEGER, peptide start residue: 581) | -2.63
UniProt E9Q414 (peptide sequence: LPQQIHHYLNASDWER, peptide start residue: 2117) | 0.422
UniProt Q07417 (peptide sequence: GISAFLVPMPTPGLTLGKKEDK, peptide start residue: 209) | 0.268
UniProt P70349 (peptide sequence: IIFEDDR, peptide start residue: 31) | -0.309

Target | log2 fold change
UniProt Q80XL6 (peptide sequence: NLPDSDSEECLVHGDFK, peptide start residue: 206) | -0.421
UniProt Q8CIM7 (peptide sequence: GNPESSFNDKNLR, peptide start residue: 287) | -0.562
UniProt O88630 (peptide sequence: MNTLANRFPAVNSLIQR, peptide start residue: 205) | 0.676
UniProt P47757 (peptide sequence: QMEKDETVSDCSPHIANIGR, peptide start residue: 196) | -1.11
UniProt Q9CQU3 (peptide sequence: YIPFTHGK, peptide start residue: 174) | 0.278
UniProt Q8VI63 (peptide sequence: ITDFEFK, peptide start residue: 35) | 0.579
UniProt Q99PV0 (peptide sequence: VESHFDLELR, peptide start residue: 677) | 0.478
UniProt O55137 (peptide sequence: GLAPEQPVTLR, peptide start residue: 25) | -0.292
UniProt O08648 (peptide sequence: IFEGIKHPNLVR, peptide start residue: 1382) | -0.814
UniProt Q5F2E8 (peptide sequence: AGNILLTEPGQVK, peptide start residue: 150) | -2.13
UniProt Q60855 (peptide sequence: DLKPENILVDRDFHIK, peptide start residue: 138) | 1.33
UniProt Q64261 (peptide sequence: ISAYGALNHPYFQDLER, peptide start residue: 289) | 0.478
UniProt Q64464 (peptide sequence: ALLSPTFTSGR, peptide start residue: 131) | -0.724
UniProt O35857 (peptide sequence: NSKGEVYDGDPDKVQR, peptide start residue: 403) | -0.52
UniProt Q3TWW8 (peptide sequence: CSWQDLKDFMR, peptide start residue: 121) | 1.07
UniProt P27659 (peptide sequence: LLPLRQKK, peptide start residue: 170) | -0.616
UniProt Q9D517 (peptide sequence: GLPPLKYHLLPR, peptide start residue: 196) | 0.633
UniProt Q9DBM2 (peptide sequence: VGIPVVAVESDPKQLDTAKK, peptide start residue: 317) | 0.344
UniProt Q9D6U8 (peptide sequence: HESLTSLNLER, peptide start residue: 130) | 0.435
